# In PubChem BioAssay:
# Experiment: caspase-8 TRAIL sensitization, hit retest, confirmation, cell-based, NB7+caspase-8, with/without TRAIL, luminescence panel (AID 651596)
# Details: NB7 neuroblastoma + caspase-8, without TRAIL, luminescence viability, without TRAIL, mean of runs, at 10 µM
row,SMILES,activity [%]
1,COc1ccc(Oc2c(Cl)cnn(-c3ccc(Cl)c(Cl)c3)c2=O)cc1,99.1
2,COc1ccc(CN(C(=O)CSc2nnc(-c3ccccc3C)o2)c2ccc(F)cc2)cc1,97.3
3,CC(=O)Oc1ccc(/C=C/c2nc3ccccc3c(=O)o2)cc1,75.2
4,CC(=O)Oc1ccccc1C(=O)C=Cc1cccc([N+](=O)[O-])c1,76.7
5,CCC(=O)N1CCN(c2ccc(NC(=O)c3cc4ccccc4o3)cc2Cl)CC1,54.4
6,COc1cccc(/C=N/Nc2nn3cnnc3c3ccccc23)c1,61.4
7,Cc1nn(-c2ccccc2)c(Cl)c1/C=N/NC(=O)c1[nH]ncc1Br,71.9
8,CN(C)c1ccc(-c2nc3ccccn3c2/N=C/c2ccc(Br)cc2)cc1,47
9,CCn1c(=O)c([N+](=O)[O-])c(Cl)c2ccccc21,70.1
10,Cc1ccc(C2=Nc3ccccc3N=C(C(Cl)Cl)C2)cc1,6.45
11,CC(C)(C)C(=O)Nc1ccc(-c2cn3ccsc3n2)cc1,95.8
12,COc1ccc(/C=N\n2nnc3ccccc32)cc1,42.7
13,CCn1cc(C(=O)NCC(OC)OC)c(=O)c2cc(S(=O)(=O)N3CCC(C)CC3)ccc21,64.5
14,N/C(Cc1ccc(Cl)cc1)=N\OC(=O)c1cccc2ccccc12,97.5
15,CC(=O)N1CCc2c(sc(NC(=O)c3ccc([N+](=O)[O-])o3)c2C(N)=O)C1,90.9
16,COc1ccccc1Nc1nc(N)nc(CCl)n1,96.4
17,CCOc1ccc2nc(-c3ccccc3)[nH]c2c1,76
18,Cn1c(NC(=O)c2ccc(F)cc2)nc2ccccc21,57.1
19,COC(=O)c1ccc(-c2nc3cc(N)ccc3o2)cc1,44.6
